Methyltransferases: Primary Screen for Target Class Profiling of Small Molecule Inhibitors of Methyltransferases; purified enzyme, MTase-Glo SAH luminescence; stronger effect = lower value; 25,000 tested, 3.9% active; calls only at 40 µM; AID 1745853, 2022; call rule not given here
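Each enzyme was reacted with SAM and its substrate, with compounds tested once at 40 uM; SAH formed was read by MTase-Glo luminescence.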
Active calls of the source: *; i = inactive; + = active, no number; ! = not confirmed by another sample. Many of the other results were omitted from the sample, so hits are more common in it than they were. % is scaled to controls: 0 for no effect and ±100 for the full control effect.

SMILES | Methyltransferases
CSc1ccc(C2c3cccn3-c3ccccc3CN2C(=O)Nc2cccc(C)c2C)cc1 (configuration not stated) | i
Cc1ccc(C2c3cccn3-c3ccccc3CN2C(=O)Nc2ccc(Br)c(C)c2)cc1 (configuration not stated) | i
COc1ccccc1NC(=O)N1Cc2ccccc2-n2cccc2C1c1ccc(N(C)C)cc1 (configuration not stated) | i
Cc1[nH]nc2ccc(-c3cncc(OC[C@@H](N)Cc4c[nH]c5ccccc45)c3)cc12 | +
C=CCN1CCC2(C)c3cc(O)ccc3C[C@H]1[C@H]2C | +
N#Cc1cn([C@@H]2O[C@H](CO)[C@H](O)[C@@H]2O)c2ncnc(N)c12 | +
Cc1ccc(C2c3cccn3-c3ccccc3CN2C(=O)Nc2ccc(C)c(C)c2)cc1 (configuration not stated) | i
Cc1ccc(CNC(=O)N2Cc3ccccc3-n3cccc3C2c2ccc(N(C)C)cc2)cc1 (configuration not stated) | i
COc1ccc(C2c3cccn3-c3ccccc3CN2C(=O)Nc2cccc(SC)c2)cc1 (configuration not stated) | i
Clc1ccc([C@]23CNC[C@H]2C3)cc1Cl | +
Cc1nnc2n1-c1sc(CCc3ccc(CC(C)C)cc3)cc1C(c1ccccc1Cl)=NC2C (configuration not stated) | +
Cc1ccc(CNC(=O)N2Cc3ccccc3-n3cccc3C2c2ccc(C)cc2)cc1 (configuration not stated) | i
Cc1cc(C)cc(NC(=O)N2Cc3ccccc3-n3cccc3C2C(C)C)c1 (configuration not stated) | i
COc1ccc(C2c3cccn3-c3ccccc3CN2C(=O)Nc2ccc(F)cc2F)cc1 (configuration not stated) | i
O=C(Nc1ccccc1Cl)N1Cc2ccccc2-n2cccc2C1c1ccc(F)cc1 (configuration not stated) | i
CCOc1ccc(C2c3cccn3-c3ccccc3CN2C(=O)Nc2cc(F)ccc2F)cc1 (configuration not stated) | i
O=C(Nc1ccc2c(c1)OCCO2)N1Cc2ccccc2-n2cccc2C1c1ccccc1 (configuration not stated) | i
CCOc1ccc(C2c3cccn3-c3ccccc3CN2C(=O)Nc2ccc(C)c(F)c2)cc1 (configuration not stated) | i
CSc1ccc(C2c3cccn3-c3ccccc3CN2C(=O)Nc2ccc3c(c2)OCCO3)cc1 (configuration not stated) | i
CCOc1ccc(NC(=O)N2Cc3ccccc3-n3cccc3C2C)cc1 (configuration not stated) | i
N#Cc1ccc(N2CCN(C(=O)COc3ccc4[nH]cc(CCN)c4c3)CC2)cc1 | +
CCc1ccc(C2c3cccn3-c3ccccc3CN2C(=O)NCCC(C)C)cc1 (configuration not stated) | i
CCOc1ccc(C2c3cccn3-c3ccccc3CN2C(=O)Nc2ccc(C)cc2Cl)cc1 (configuration not stated) | i
CCCN1CCO[C@H]2c3cc(O)ccc3OC[C@@H]21 | i
CCOc1ccc(C2c3cccn3-c3ccccc3CN2C(=O)Nc2cccc(C)c2)cc1 (configuration not stated) | i
SMILES | Methyltransferases
CN1CC[C@@]2(C)c3cc(O)ccc3N(C)C12 (some centres not stated) | +
Cc1ccc(NC(=O)N2Cc3ccccc3-n3cccc3C2c2ccccc2Cl)cc1 (configuration not stated) | i
O=C(Nc1ccccc1F)N1Cc2ccccc2-n2cccc2C1c1cccc(Cl)c1 (configuration not stated) | i
CCc1ccc(C2c3cccn3-c3ccccc3CN2C(=O)Nc2cccc(C(F)(F)F)c2)cc1 (configuration not stated) | i
NCCc1ccc(O)cc1 | +
O=C(Nc1ccc2c(c1)OCCO2)N1Cc2ccccc2-n2cccc2C1c1ccc(F)cc1 (configuration not stated) | i
NNC(=O)c1ccc(O)cc1 | i
CCCN1CCc2cc(O)cc3c2[C@H]1Cc1ccc(O)c(O)c1-3 | +
CC[C@@H](CO)NC(=O)[C@@H]1C=C2c3cccc4c3c(cn4C)C[C@H]2N(C)C1 | +
COC(=O)c1cccc(NC(=O)N2Cc3ccccc3-n3cccc3C2c2ccc(OC)c(OC)c2)c1 (configuration not stated) | i
Cc1ccc(C2c3cccn3-c3ccccc3CN2C(=O)Nc2ccc(C)cc2C)cc1 (configuration not stated) | i
C/C=C(/C)C1C=CC2CC(C)CC(C)C2C1/C(O)=C1\C(=O)NC(CC(C)(O)C(=O)O)C1=O (configuration not stated) | i
CCOC(=O)CNC(=O)N1Cc2ccccc2-n2cccc2C1c1cccc(Cl)c1 (configuration not stated) | i
O=C(Nc1ccc(Cl)cc1)N1Cc2ccccc2-n2cccc2C1c1ccccc1 (configuration not stated) | i
COc1ccc(NC(=O)N2Cc3ccccc3-n3cccc3C2c2ccccc2)cc1 (configuration not stated) | i
Cc1ccc(C2c3cccn3-c3ccccc3CN2C(=O)Nc2ccc(F)cc2)cc1 (configuration not stated) | i
CN(C)c1ccc(C2c3cccn3-c3ccccc3CN2C(=O)Nc2ccc(F)cc2)cc1 (configuration not stated) | i
COc1ccc(OC)c(NC(=O)N2Cc3ccccc3-n3cccc3C2c2ccc(C(C)C)cc2)c1 (configuration not stated) | i
O=C(Nc1ccc2c(c1)OCCO2)N1Cc2ccccc2-n2cccc2C1c1ccc(Cl)cc1 (configuration not stated) | i
COc1ccc(NC(=O)N2Cc3ccccc3-n3cccc3C2c2ccccc2C)cc1OC (configuration not stated) | i
COc1ccccc1NC(=O)N1Cc2ccccc2-n2cccc2C1c1ccccc1Cl (configuration not stated) | i
CSc1ccc(C2c3cccn3-c3ccccc3CN2C(=O)NC2CCCC2)cc1 (configuration not stated) | i
CSc1ccc(C2c3cccn3-c3ccccc3CN2C(=O)Nc2ccc(C)cc2Cl)cc1 (configuration not stated) | i
Cc1ccc(CNC(=O)N2Cc3ccccc3-n3cccc3C2c2cccc(C)c2)cc1 (configuration not stated) | i
O=C(Nc1ccccc1)N1Cc2ccccc2-n2cccc2C1c1cccc(Cl)c1 (configuration not stated) | i
Cc1ccc(NC(=O)N2Cc3ccccc3-n3cccc3C2c2ccccc2)c(C)c1 (configuration not stated) | i
CCCN1CC[C@@H]2c3cc(O)ccc3CC[C@@H]21 | +
COc1ccc(C2c3cccn3-c3ccccc3CN2C(=O)Nc2cc(F)ccc2F)cc1OC (configuration not stated) | i
